This is one part of a sample in which the strongest signals are shown more often than they occur.
Assays:
Test in all cases: glycan array binding signal (z-score within array); higher = stronger binding
Conditions in all cases: glycan notation: IUPAC condensed, linker removed
[1] = target: Fuc(a1-2)Gal(b1-3)[Fuc(a1-4)]GlcNAc(b1-2)Man(a1-3)[Fuc(a1-2)Gal(b1-3)[Fuc(a1-4)]GlcNAc(b1-2)Man(a1-3)]Man(b1-4)GlcNAc(b1-4)GlcNAc
How it was run: (§1)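 From the Consortium for Functional Glycomics database, 3228 arrays were curated, keeping only those whose protein sequence was available. Binding is given as a within-array Z-score averaged across arrays sharing a protein sequence and across linkers. Negative Z-scores can be read as non-binding.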

[2] = target: Fuc(a1-2)Gal(b1-3)[Fuc(a1-4)]GlcNAc(b1-2)Man(a1-3)[Fuc(a1-2)Gal(b1-3)[Fuc(a1-4)]GlcNAc(b1-2)Man(a1-6)]Man(b1-4)GlcNAc(b1-4)[Fuc(a1-6)]GlcNAc(b1-4)[Fuc(a1-6)]GlcNAc
How it was run: as §1

[3] = target: Fuc(a1-2)Gal(b1-4)GlcNAc(b1-2)Man(a1-3)[Fuc(a1-2)Gal(b1-4)GlcNAc(b1-2)Man(a1-6)]Man(b1-4)GlcNAc(b1-4)[Fuc(a1-6)]GlcNAc
How it was run: as §1

[4] = target: Fuc(a1-2)[Gal(a1-3)]Gal(b1-3)GalNAc
How it was run: as §1

[5] = target: Fuc(a1-2)[Gal(a1-3)]Gal(b1-3)GlcNAc(b1-3)GalNAc
How it was run: as §1

[6] = target: Fuc(a1-2)[Gal(a1-3)]Gal(b1-4)GlcNAc(b1-2)Man(a1-3)[Fuc(a1-2)[Gal(a1-3)]Gal(b1-4)GlcNAc(b1-2)Man(a1-6)]Man(b1-4)GlcNAc(b1-4)[Fuc(a1-6)]GlcNAc
How it was run: as §1

[7] = target: Fuc(a1-2)[Gal(a1-3)]Gal(b1-4)GlcNAc(b1-3)[Fuc(a1-2)[Gal(a1-3)]Gal(b1-4)GlcNAc(b1-6)]GalNAc
How it was run: as §1

[8] = target: Fuc(a1-2)[Gal(a1-3)]Gal(b1-4)[Fuc(a1-3)]GlcNAc
How it was run: as §1

[9] = target: Fuc(a1-2)[Gal(a1-3)]Gal(b1-4)[Fuc(a1-3)]GlcNAc(b1-3)GalNAc
How it was run: as §1

[10] = target: Fuc(a1-2)[GalNAc(a1-3)]Gal(b1-3)GalNAc(b1-3)Gal(a1-4)Gal(b1-4)Glc
How it was run: as §1

[11] = target: Fuc(a1-3)[Gal(b1-4)]GlcNAc(b1-2)Man
How it was run: as §1

Fuc(a1-4)GlcNAc = target: Fuc(a1-4)GlcNAc
How it was run: as §1

[12] = target: Gal(a1-3)Gal(b1-4)[Fuc(a1-3)]GlcNAc
How it was run: as §1

[13] = target: Gal(a1-3)Gal(b1-4)[Fuc(a1-3)]GlcNAc(b1-2)Man(a1-3)[Gal(a1-3)Gal(b1-4)[Fuc(a1-3)]GlcNAc(b1-2)Man(a1-6)]Man(b1-4)GlcNAc(b1-4)GlcNAc
How it was run: as §1

Gal(a1-3)GalNAc = target: Gal(a1-3)GalNAc
How it was run: as §1

[14] = target: Gal(a1-4)Gal(b1-4)GlcNAc(b1-2)Man(a1-3)[Gal(a1-4)Gal(b1-4)GlcNAc(b1-2)Man(a1-6)]Man(b1-4)GlcNAc(b1-4)GlcNAc
How it was run: as §1

Gal(a1-6)Glc = target: Gal(a1-6)Glc
How it was run: as §1

[15] = target: Gal(b1-3)GalNAc(a1-3)[Fuc(a1-2)]Gal(b1-4)Glc
How it was run: as §1

Gal(b1-3)GlcNAc(b1-2)Man = target: Gal(b1-3)GlcNAc(b1-2)Man
How it was run: as §1

[16] = target: Gal(b1-3)GlcNAc(b1-2)[Gal(b1-3)GlcNAc(b1-6)]Man(a1-6)[Gal(b1-3)GlcNAc(b1-2)Man(a1-3)]Man(b1-4)GlcNAc(b1-4)GlcNAc
How it was run: as §1

Gal(b1-4)Gal = target: Gal(b1-4)Gal
How it was run: as §1

[17] = target: Gal(b1-4)GalNAc(b1-3)[Fuc(a1-2)]Gal(b1-4)GlcNAc
How it was run: as §1

[18] = target: Gal(b1-4)GlcNAc(b1-2)[Gal(b1-4)GlcNAc(b1-4)]Man(a1-3)[Gal(b1-4)GlcNAc(b1-2)[Gal(b1-4)GlcNAc(b1-6)]Man(a1-6)]Man(b1-4)GlcNAc(b1-4)GlcNAc
How it was run: as §1

[19] = target: Gal(b1-4)GlcNAc(b1-3)Gal(b1-4)GlcNAc(b1-3)Gal(b1-4)GlcNAc(b1-2)Man(a1-3)[Gal(b1-4)GlcNAc(b1-3)Gal(b1-4)GlcNAc(b1-3)Gal(b1-4)GlcNAc(b1-2)Man(a1-6)]Man(b1-4)GlcNAc(b1-4)[Fuc(a1-6)]GlcNAc
How it was run: as §1

[20] = target: Gal(b1-4)GlcNAc(b1-3)Gal(b1-4)GlcNAc(b1-3)[Gal(b1-4)GlcNAc(b1-3)Gal(b1-4)GlcNAc(b1-6)]GalNAc
How it was run: as §1

[21] = target: Gal3S(b1-4)[Fuc(a1-3)]Glc6S
How it was run: as §1

Gal3S4S(b1-4)GlcNAc = target: Gal3S4S(b1-4)GlcNAc
How it was run: as §1

GalNAc(b1-4)Gal(b1-4)Glc = target: GalNAc(b1-4)Gal(b1-4)Glc
How it was run: as §1

GalNAc4S6S(b1-4)GlcNAc = target: GalNAc4S6S(b1-4)GlcNAc
How it was run: as §1

[22] = target: Glc(a1-6)Glc(a1-6)Glc(a1-6)Glc
How it was run: as §1

Glc(b1-4)Glc = target: Glc(b1-4)Glc
How it was run: as §1

[23] = target: GlcNAc(a1-4)Gal(b1-4)GlcNAc
How it was run: as §1

[24] = target: GlcNAc(b1-2)Gal(b1-3)GalNAc
How it was run: as §1

[25] = target: GlcNAc(b1-2)Man(a1-3)[GlcNAc(b1-2)Man(a1-6)]Man(b1-4)GlcNAc(b1-4)GlcNAc
How it was run: as §1

[26] = target: GlcNAc(b1-3)Gal(b1-4)GlcNAc(b1-3)Gal(b1-4)GlcNAc(b1-2)[GlcNAc(b1-3)Gal(b1-4)GlcNAc(b1-3)Gal(b1-4)GlcNAc(b1-6)]Man(a1-6)[GlcNAc(b1-3)Gal(b1-4)GlcNAc(b1-3)Gal(b1-4)GlcNAc(b1-2)Man(a1-3)]Man(b1-4)GlcNAc(b1-4)[Fuc(a1-6)]GlcNAc
How it was run: as §1

[27] = target: GlcNAc(b1-3)[GlcNAc(b1-6)]GalNAc
How it was run: as §1

[28] = target: Man(a1-2)Man(a1-3)[Man(a1-6)]Man(a1-6)[Man(a1-2)Man(a1-3)]Man(b1-4)GlcNAc(b1-4)GlcNAc
How it was run: as §1

MurNAc(b1-4)GlcNAc = target: MurNAc(b1-4)GlcNAc
How it was run: as §1

Neu5Ac(a2-3)Gal = target: Neu5Ac(a2-3)Gal
How it was run: as §1

[29] = target: Neu5Ac(a2-3)Gal(b1-3)GalNAc(b1-4)[Neu5Ac(a2-8)Neu5Ac(a2-3)]Gal(b1-4)Glc
How it was run: as §1

[30] = target: Neu5Ac(a2-3)Gal(b1-3)GlcNAc(b1-2)Man(a1-3)[Neu5Ac(a2-3)Gal(b1-3)GlcNAc(b1-2)Man(a1-6)]Man(b1-4)GlcNAc(b1-4)GlcNAc
How it was run: as §1

[31] = target: Neu5Ac(a2-3)Gal(b1-3)GlcNAc(b1-3)GalNAc
How it was run: as §1

[32] = target: Neu5Ac(a2-3)Gal(b1-3)[Fuc(a1-4)]GlcNAc(b1-3)Gal(b1-4)[Fuc(a1-3)]GlcNAc
How it was run: as §1

Neu5Ac(a2-3)Gal(b1-4)Glc = target: Neu5Ac(a2-3)Gal(b1-4)Glc
How it was run: as §1

[33] = target: Neu5Ac(a2-3)Gal(b1-4)GlcNAc(b1-3)Gal(b1-4)GlcNAc(b1-3)[Neu5Ac(a2-3)Gal(b1-4)GlcNAc(b1-3)Gal(b1-4)GlcNAc(b1-6)]GalNAc
How it was run: as §1

[34] = target: Neu5Ac(a2-3)Gal(b1-4)[Fuc(a1-3)]GlcNAc(b1-3)Gal(b1-4)[Fuc(a1-3)]GlcNAc(b1-3)Gal(b1-4)[Fuc(a1-3)]GlcNAc
How it was run: as §1

[35] = target: Neu5Ac(a2-3)Gal6S(b1-4)GlcNAc
How it was run: as §1

[36] = target: Neu5Ac(a2-3)[GalNAc(b1-4)]Gal(b1-4)Glc
How it was run: as §1

[37] = target: Neu5Ac(a2-3)[GalNAc(b1-4)]Gal(b1-4)GlcNAc(b1-3)GalNAc
How it was run: as §1

[38] = target: Neu5Ac(a2-6)Gal(b1-4)GlcNAc(b1-2)Man(a1-3)Man(b1-4)GlcNAc(b1-4)GlcNAc
How it was run: as §1

Neu5Ac(a2-6)GalNAc = target: Neu5Ac(a2-6)GalNAc
How it was run: as §1

[39] = target: Neu5Ac(a2-8)Neu5Ac(a2-3)Gal(b1-3)GalNAc(b1-4)[Neu5Ac(a2-8)Neu5Ac(a2-3)]Gal(b1-4)Glc
How it was run: as §1

[40] = target: Neu5Gc(a2-3)Gal(b1-3)[Fuc(a1-4)]GlcNAc
How it was run: as §1

B1: Siglec-E (Mus musculus), Q91Y57 (protein)
chain: MLLLLLLLLLWGIKGVEGQNPQEVFTLNVERKVVVQEGLCVLVPCNFSYLKKRLTDWTDSDPVHGFWYREGTDRRKDSIVATNNPIRKAVKETRNRFFLLGDPWRNDCSLNIREIRKKDAGLYFFRLERGKTKYNYMWDKMTLVVTALTNTPQILLPETLEAGHPSNLTCSVPWDCGWTAPPIFSWTGTSVSFLSTNTTGSSVLTITPQPQDHGTNLTCQVTLPGTNVSTRMTTRLNVSYAPKNLTVTIYQGADSVSTILKNGSSLPISEGQSLRLICSTDSYPPANLSWSWDNLTLCPSKLSKPGLLELFPVHLKHGGVYTCQAQHALGSQHISLSLSPQSSATLSEMMMGTFVGSGVTALLFLSVCILLLAVRSYRRKPARPAVVAPHPDALKVSVSQNPLVESQADDSSEPLPSILEAAPSSTEEEIHYATLSFHEMKPMNLWGQQDTTTEYSEIKFPQRTAWP
- glycan array binding signal (z-score) [1]: 3.48
- glycan array binding signal (z-score) [2]: 0.284
- glycan array binding signal (z-score) [3]: 3.46
- glycan array binding signal (z-score) [4]: 0.178
- glycan array binding signal (z-score) [5]: 5.32
- glycan array binding signal (z-score) [6]: 3.5
- glycan array binding signal (z-score) [7]: 5.58
- glycan array binding signal (z-score) [8]: 0.611
- glycan array binding signal (z-score) [9]: -0.176
- glycan array binding signal (z-score) [10]: -0.363
- glycan array binding signal (z-score) [11]: -0.35
- glycan array binding signal (z-score) (Fuc(a1-4)GlcNAc): 4.01
- glycan array binding signal (z-score) [12]: -0.381
- glycan array binding signal (z-score) [13]: 6.54
- glycan array binding signal (z-score) (Gal(a1-3)GalNAc): -0.309
- glycan array binding signal (z-score) [14]: 4.23
- glycan array binding signal (z-score) (Gal(a1-6)Glc): 0.863
- glycan array binding signal (z-score) [15]: -0.496
- glycan array binding signal (z-score) (Gal(b1-3)GlcNAc(b1-2)Man): -0.592
- glycan array binding signal (z-score) [16]: 1.66
- glycan array binding signal (z-score) (Gal(b1-4)Gal): 3.25
- glycan array binding signal (z-score) [17]: -0.625
- glycan array binding signal (z-score) [18]: -0.667
- glycan array binding signal (z-score) [19]: -0.527
- glycan array binding signal (z-score) [20]: -0.06
- glycan array binding signal (z-score) [21]: 0.707
- glycan array binding signal (z-score) (Gal3S4S(b1-4)GlcNAc): -0.239
- glycan array binding signal (z-score) (GalNAc(b1-4)Gal(b1-4)Glc): 4.05
- glycan array binding signal (z-score) (GalNAc4S6S(b1-4)GlcNAc): -0.147
- glycan array binding signal (z-score) [22]: 1.1
- glycan array binding signal (z-score) (Glc(b1-4)Glc): -0.196
- glycan array binding signal (z-score) [23]: -0.41
- glycan array binding signal (z-score) [24]: -0.364
- glycan array binding signal (z-score) [25]: -0.12
- glycan array binding signal (z-score) [26]: -0.336
- glycan array binding signal (z-score) [27]: -0.05
- glycan array binding signal (z-score) [28]: -0.61
- glycan array binding signal (z-score) (MurNAc(b1-4)GlcNAc): -0.464
- glycan array binding signal (z-score) (Neu5Ac(a2-3)Gal): -0.19
- glycan array binding signal (z-score) [29]: 0.68
- glycan array binding signal (z-score) [30]: 6.41
- glycan array binding signal (z-score) [31]: -0.226
- glycan array binding signal (z-score) [32]: -0.475
- glycan array binding signal (z-score) (Neu5Ac(a2-3)Gal(b1-4)Glc): 3.95
- glycan array binding signal (z-score) [33]: -0.335
- glycan array binding signal (z-score) [34]: -0.568
- glycan array binding signal (z-score) [35]: -0.532
- glycan array binding signal (z-score) [36]: -0.34
- glycan array binding signal (z-score) [37]: -0.355
- glycan array binding signal (z-score) [38]: -0.181
- glycan array binding signal (z-score) (Neu5Ac(a2-6)GalNAc): -0.32
- glycan array binding signal (z-score) [39]: 0.342
- glycan array binding signal (z-score) [40]: 0.48

From the supplement of paper PMC8728848
